Data on one sequence can be found in PMC7862700, “An all-to-all approach to the identification of sequence-specific readers for epigenetic DNA modifications on cytosine”.

Holding throughout (test): DAPPL (digital affinity profiling via proximity ligation, sequencing); 10 mM Tris-HCl pH 7.5, 50 mM NaCl, 1 mM DTT, 4% glycerol, room temperature, 30 min; GST-TFs on glutathione beads, 16-mer random dsDNA library, 0.1% formaldehyde crosslink after washing; high values mean tight binding
The target of assay [1] is T1, FEV (Homo sapiens, UniProt Q99581 1-238).
T1 sequence: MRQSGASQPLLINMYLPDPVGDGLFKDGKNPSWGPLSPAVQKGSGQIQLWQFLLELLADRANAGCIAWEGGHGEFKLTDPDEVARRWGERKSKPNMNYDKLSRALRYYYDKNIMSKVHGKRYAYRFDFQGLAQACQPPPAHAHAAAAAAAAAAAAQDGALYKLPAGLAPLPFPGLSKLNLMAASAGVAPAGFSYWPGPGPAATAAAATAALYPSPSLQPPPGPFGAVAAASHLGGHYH
The note with it: protein: recombinant; tags: N-terminal GST; dsDNA, one strand shown. Put shortly: (§1)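 Each value of binding signal is a hexamer's read frequency for a factor divided by the same hexamer's frequency in the tag-only sample. Barcoded, bead-captured GST fusions of human transcription factors made in yeast were pooled with that sample and incubated with 200 nmole of a random double-stranded 16-mer DNA library in Tris/NaCl/DTT/glycerol buffer at room temperature for 30 min. Washing, 0.1% formaldehyde crosslinking, proximity ligation, PCR and Illumina NextSeq500 sequencing followed.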

The target in assay [2] is ETV5 (Homo sapiens, UniProt P41161 1-510). The note with it: protein: recombinant; tags: N-terminal GST; dsDNA, one strand shown. The gist of the method: as §1
Chain of ETV5 (P41161 whole entry): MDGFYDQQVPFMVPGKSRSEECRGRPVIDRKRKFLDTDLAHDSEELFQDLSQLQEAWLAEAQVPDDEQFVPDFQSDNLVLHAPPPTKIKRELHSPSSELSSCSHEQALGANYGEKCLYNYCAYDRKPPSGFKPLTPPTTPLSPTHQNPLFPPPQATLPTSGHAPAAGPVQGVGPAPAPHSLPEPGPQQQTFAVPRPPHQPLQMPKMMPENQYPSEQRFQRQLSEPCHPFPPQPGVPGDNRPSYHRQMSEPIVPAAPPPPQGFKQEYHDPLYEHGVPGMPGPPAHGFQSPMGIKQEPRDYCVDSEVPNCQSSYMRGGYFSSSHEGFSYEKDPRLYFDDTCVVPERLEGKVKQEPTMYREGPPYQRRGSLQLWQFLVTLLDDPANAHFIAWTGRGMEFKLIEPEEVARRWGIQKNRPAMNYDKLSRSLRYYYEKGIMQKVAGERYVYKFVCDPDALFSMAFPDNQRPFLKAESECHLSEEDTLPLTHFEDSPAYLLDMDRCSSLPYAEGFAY
The target in assay [3] is HSF1 (Homo sapiens, UniProt Q00613 1-529). As to conditions: protein: recombinant; tags: N-terminal GST; chain copies: 3; dsDNA, one strand shown. The gist of the method: as §1
Chain of HSF1 (Q00613 whole entry): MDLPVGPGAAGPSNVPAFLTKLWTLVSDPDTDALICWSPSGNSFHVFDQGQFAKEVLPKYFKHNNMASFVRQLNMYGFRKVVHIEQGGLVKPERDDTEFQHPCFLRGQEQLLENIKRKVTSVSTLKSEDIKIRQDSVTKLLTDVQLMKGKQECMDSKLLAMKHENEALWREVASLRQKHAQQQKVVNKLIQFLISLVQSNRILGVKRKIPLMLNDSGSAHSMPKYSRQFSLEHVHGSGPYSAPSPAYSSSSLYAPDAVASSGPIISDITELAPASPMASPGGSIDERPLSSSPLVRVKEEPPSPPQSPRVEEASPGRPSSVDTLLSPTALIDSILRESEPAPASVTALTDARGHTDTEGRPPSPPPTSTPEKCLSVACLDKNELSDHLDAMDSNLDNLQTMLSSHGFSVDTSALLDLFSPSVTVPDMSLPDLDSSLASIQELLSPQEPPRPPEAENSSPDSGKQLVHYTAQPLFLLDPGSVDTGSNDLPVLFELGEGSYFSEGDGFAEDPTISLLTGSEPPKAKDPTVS
Assay [4] deals with T2, SPIC (Homo sapiens, UniProt Q8N5J4 1-248).
T2 sequence: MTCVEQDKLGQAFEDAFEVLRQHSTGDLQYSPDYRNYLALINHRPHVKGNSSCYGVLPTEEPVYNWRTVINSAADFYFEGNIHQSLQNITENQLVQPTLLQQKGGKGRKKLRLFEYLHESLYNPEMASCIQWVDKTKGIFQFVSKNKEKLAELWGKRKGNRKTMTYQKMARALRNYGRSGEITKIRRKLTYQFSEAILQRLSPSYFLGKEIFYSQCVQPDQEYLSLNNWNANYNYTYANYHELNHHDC
The note with it: protein: recombinant; tags: N-terminal GST; dsDNA, one strand shown. The gist of the method:
as §1

Assay [5] deals with ELF4 (Homo sapiens, UniProt Q99607 1-663). As to conditions: protein: recombinant; tags: N-terminal GST; dsDNA, one strand shown. Put shortly:
as §1

In assay [6] the target is T3, ELK4 (Homo sapiens, UniProt P28324-2 1-405).
T3 sequence: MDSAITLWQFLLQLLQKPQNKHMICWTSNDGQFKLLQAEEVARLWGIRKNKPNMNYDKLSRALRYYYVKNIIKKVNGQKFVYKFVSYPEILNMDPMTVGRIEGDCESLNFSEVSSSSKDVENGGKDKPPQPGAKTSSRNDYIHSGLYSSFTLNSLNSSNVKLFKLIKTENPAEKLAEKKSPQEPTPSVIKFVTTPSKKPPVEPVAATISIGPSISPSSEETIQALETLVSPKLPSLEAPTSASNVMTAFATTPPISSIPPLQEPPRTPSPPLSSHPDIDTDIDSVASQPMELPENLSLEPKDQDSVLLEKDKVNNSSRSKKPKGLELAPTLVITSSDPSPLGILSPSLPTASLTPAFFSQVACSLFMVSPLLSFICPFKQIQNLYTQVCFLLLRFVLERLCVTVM
As to conditions: protein: recombinant; tags: N-terminal GST; dsDNA, one strand shown. Put shortly:
as §1

Assay [7] concerns the target T4, ETV2 (Homo sapiens, UniProt O00321 1-342).
T4 sequence: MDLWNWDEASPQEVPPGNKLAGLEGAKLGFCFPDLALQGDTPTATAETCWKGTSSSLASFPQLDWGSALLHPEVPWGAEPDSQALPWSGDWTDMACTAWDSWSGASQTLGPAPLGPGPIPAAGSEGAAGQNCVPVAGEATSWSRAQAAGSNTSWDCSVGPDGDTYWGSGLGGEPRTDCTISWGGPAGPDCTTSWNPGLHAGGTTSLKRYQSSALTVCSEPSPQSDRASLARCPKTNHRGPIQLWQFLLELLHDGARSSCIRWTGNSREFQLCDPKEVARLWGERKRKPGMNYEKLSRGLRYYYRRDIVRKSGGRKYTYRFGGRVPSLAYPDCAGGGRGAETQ
As to conditions: protein: recombinant; tags: N-terminal GST; dsDNA, one strand shown. Put shortly: as §1

The target of assay [8] is T5, ELF3 (Homo sapiens, UniProt P78545 1-371).
T5 sequence: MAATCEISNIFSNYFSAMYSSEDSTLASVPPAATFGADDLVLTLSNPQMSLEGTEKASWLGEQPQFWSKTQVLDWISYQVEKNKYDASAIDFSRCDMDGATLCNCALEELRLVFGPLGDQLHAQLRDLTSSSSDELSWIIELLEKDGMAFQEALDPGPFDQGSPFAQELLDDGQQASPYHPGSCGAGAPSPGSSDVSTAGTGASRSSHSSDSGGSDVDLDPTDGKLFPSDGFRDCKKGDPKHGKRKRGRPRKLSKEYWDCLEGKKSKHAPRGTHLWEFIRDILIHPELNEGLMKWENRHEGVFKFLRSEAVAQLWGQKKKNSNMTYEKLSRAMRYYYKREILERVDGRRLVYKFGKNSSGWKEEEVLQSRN
As to conditions: protein: recombinant; tags: N-terminal GST; dsDNA, one strand shown. Put shortly: as §1

The target in assay [9] is CRX (Homo sapiens, UniProt O43186 1-299). The note with it: protein: recombinant; tags: N-terminal GST; dsDNA, one strand shown. The gist of the method:
as §1

In assay [10] the target is ETV1 (Homo sapiens, UniProt P50549 1-477). The note with it: protein: recombinant; tags: N-terminal GST; dsDNA, one strand shown. Put shortly:
as §1

Assay [11] has as its target T6, ERF (Homo sapiens, UniProt P50548 1-548).
T6 sequence: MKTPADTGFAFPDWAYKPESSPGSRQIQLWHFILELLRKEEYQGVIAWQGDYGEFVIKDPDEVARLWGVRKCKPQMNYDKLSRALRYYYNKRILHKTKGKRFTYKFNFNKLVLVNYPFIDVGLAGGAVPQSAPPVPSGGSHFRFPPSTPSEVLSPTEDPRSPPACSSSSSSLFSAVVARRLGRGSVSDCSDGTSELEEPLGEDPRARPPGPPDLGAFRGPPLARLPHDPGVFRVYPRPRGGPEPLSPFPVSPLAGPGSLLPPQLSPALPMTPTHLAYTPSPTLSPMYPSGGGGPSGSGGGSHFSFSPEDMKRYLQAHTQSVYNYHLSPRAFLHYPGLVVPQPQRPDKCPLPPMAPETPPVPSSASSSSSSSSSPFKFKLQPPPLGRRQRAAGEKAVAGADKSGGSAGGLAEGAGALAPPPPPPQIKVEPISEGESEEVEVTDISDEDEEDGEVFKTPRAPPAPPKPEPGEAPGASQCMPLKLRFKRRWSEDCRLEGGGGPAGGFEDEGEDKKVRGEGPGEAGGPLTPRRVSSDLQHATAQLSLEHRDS
The note with it: protein: recombinant; tags: N-terminal GST; dsDNA, one strand shown. The gist of the method: as §1

Assay [12] has as its target T7, ETV3L (Homo sapiens, UniProt Q6ZN32 1-361).
T7 sequence: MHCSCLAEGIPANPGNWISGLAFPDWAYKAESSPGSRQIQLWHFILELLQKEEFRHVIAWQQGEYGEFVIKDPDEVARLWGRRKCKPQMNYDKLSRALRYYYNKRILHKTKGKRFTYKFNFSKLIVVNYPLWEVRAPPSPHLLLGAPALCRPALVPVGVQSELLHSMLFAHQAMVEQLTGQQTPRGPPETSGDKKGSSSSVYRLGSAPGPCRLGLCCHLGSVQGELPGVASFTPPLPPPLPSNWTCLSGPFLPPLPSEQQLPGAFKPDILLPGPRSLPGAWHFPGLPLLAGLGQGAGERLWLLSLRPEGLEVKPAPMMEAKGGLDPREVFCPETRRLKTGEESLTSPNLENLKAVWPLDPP
The note with it: protein: recombinant; tags: N-terminal GST; dsDNA, one strand shown. The gist of the method:
as §1

For assay [13], the target named is T8, ETS2 (Homo sapiens, UniProt P15036 1-469).
T8 sequence: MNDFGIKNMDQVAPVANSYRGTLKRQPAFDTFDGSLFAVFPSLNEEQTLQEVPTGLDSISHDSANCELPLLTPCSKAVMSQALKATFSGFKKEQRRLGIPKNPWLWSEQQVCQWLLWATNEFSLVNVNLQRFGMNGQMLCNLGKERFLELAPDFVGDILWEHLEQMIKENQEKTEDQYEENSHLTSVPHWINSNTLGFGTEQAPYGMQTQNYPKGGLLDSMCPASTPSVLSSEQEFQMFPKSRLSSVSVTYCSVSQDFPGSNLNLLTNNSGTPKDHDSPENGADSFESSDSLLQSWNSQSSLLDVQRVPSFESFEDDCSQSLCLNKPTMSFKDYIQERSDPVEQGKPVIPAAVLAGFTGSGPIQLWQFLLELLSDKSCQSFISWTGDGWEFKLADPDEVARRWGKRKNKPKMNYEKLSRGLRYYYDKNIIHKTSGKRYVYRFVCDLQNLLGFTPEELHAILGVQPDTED
The note with it: protein: recombinant; tags: N-terminal GST; dsDNA, one strand shown. The gist of the method: as §1

Assay [14] addresses T9, SPDEF (Homo sapiens, UniProt O95238 1-335).
T9 sequence: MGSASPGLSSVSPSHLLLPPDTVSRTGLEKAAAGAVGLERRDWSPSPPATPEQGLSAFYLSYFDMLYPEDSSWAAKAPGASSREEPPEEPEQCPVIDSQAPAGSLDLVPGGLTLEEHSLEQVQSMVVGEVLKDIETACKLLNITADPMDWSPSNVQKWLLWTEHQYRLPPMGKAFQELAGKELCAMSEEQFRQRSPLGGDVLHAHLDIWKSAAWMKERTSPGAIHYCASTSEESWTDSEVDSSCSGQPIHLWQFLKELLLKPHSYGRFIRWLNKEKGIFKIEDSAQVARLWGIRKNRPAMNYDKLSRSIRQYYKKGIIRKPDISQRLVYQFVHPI
As to conditions: protein: recombinant; tags: N-terminal GST; dsDNA, one strand shown. The gist of the method:
as §1

For assay [15], the target named is T10, ETV7 (Homo sapiens, UniProt Q9Y603 1-341).
T10 sequence: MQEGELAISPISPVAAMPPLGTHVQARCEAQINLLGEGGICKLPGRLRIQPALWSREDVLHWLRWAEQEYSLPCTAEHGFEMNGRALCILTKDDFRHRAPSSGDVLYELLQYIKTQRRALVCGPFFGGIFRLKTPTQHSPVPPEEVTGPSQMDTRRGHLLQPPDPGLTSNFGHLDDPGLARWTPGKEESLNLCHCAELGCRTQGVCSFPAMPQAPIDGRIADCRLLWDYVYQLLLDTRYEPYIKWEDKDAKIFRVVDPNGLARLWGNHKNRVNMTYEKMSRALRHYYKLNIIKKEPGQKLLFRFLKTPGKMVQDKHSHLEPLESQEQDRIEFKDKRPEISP
The note with it: protein: recombinant; tags: N-terminal GST; dsDNA, one strand shown. Put shortly:
as §1

Assay [16] deals with T11, ELF5 (Homo sapiens, UniProt Q9UKW6-2 1-255).
T11 sequence: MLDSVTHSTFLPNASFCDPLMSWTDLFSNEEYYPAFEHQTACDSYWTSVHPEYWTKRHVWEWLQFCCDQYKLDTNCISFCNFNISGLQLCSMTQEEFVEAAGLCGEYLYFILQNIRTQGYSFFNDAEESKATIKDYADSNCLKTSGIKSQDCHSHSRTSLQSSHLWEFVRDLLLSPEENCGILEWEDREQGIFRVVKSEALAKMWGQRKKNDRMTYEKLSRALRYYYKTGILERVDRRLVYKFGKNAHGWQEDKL
As to conditions: protein: recombinant; tags: N-terminal GST; dsDNA, one strand shown. The gist of the method: as §1

The target in assay [17] is T12, ETV3 (Homo sapiens, UniProt P41162-2 1-143).
T12 sequence: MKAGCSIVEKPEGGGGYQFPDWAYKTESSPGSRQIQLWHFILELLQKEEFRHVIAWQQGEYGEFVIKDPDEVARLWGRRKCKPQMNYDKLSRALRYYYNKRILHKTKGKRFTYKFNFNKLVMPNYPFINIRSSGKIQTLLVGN
As to conditions: protein: recombinant; tags: N-terminal GST; dsDNA, one strand shown. The gist of the method: as §1

For assay [18], the target named is ETV6 (Homo sapiens, UniProt P41212 1-452). The note with it: protein: recombinant; tags: N-terminal GST; dsDNA, one strand shown. Put shortly: as §1
Chain of ETV6 (P41212 whole entry): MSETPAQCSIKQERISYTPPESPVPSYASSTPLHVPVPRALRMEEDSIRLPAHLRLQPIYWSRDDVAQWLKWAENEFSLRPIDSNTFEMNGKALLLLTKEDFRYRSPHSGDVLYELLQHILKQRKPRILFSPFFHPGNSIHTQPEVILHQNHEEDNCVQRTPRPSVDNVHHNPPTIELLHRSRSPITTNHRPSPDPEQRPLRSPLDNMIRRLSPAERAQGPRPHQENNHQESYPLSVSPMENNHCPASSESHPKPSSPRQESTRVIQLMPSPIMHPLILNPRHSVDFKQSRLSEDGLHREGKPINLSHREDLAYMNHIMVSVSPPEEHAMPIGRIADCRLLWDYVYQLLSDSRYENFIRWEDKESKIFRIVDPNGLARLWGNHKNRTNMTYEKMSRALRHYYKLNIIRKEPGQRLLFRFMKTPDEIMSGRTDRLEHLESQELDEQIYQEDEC

Chain of ETV1 (P50549 whole entry): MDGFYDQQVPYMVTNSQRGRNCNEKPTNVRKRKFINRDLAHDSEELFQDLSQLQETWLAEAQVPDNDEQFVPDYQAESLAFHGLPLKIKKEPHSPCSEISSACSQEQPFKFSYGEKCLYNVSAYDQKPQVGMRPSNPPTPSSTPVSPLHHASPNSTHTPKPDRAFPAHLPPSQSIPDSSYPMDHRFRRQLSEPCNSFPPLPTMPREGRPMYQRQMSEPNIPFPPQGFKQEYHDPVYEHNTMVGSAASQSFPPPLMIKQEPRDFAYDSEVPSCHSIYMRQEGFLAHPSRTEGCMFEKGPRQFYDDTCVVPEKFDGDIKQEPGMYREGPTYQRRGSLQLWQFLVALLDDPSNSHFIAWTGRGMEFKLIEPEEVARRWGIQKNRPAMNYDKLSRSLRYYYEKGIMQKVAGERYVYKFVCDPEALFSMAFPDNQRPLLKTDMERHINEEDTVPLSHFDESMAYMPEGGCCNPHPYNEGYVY
Chain of CRX (O43186 whole entry): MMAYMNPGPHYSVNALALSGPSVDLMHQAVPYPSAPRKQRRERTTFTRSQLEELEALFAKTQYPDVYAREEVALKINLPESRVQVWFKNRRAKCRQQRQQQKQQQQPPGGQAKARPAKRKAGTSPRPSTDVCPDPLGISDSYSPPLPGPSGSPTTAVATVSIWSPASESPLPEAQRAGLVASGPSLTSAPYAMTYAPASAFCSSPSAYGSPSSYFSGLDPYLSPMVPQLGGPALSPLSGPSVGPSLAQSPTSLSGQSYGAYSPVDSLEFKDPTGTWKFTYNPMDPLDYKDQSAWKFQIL
Chain of ELF4 (Q99607 whole entry): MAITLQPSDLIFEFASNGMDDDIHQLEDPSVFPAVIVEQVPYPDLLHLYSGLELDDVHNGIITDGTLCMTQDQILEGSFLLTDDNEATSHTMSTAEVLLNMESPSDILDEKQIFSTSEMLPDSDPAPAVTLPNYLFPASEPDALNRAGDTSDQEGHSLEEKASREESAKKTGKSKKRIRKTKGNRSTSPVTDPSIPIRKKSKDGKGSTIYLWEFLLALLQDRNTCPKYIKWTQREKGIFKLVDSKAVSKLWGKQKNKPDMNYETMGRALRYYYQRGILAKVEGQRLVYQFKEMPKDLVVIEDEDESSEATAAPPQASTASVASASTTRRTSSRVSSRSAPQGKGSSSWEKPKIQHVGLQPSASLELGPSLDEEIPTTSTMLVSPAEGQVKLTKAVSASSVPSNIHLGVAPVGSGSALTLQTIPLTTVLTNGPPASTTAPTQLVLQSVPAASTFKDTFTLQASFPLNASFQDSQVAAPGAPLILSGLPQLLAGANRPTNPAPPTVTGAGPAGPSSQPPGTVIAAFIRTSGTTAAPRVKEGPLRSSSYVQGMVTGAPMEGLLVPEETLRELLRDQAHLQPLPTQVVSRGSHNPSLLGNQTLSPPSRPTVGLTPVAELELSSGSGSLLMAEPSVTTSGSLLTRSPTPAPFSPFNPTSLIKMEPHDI

With TCTACT, the binding signal in assay [1] is 1.39 fold enrichment (6-mer frequency, TF over GST control); in assay [2], 1.39 fold enrichment (6-mer frequency, TF over GST control); in assay [3], 1.51 fold enrichment (6-mer frequency, TF over GST control); in assay [4] it was 1.51 fold enrichment (6-mer frequency, TF over GST control); in assay [5], 1.34 fold enrichment (6-mer frequency, TF over GST control); in assay [6], 1.27 fold enrichment (6-mer frequency, TF over GST control). Further, the binding signal in assay [7] is 1.31 fold enrichment (6-mer frequency, TF over GST control); in [8], 1.38 fold enrichment (6-mer frequency, TF over GST control); in assay [9], 1.45 fold enrichment (6-mer frequency, TF over GST control); in [10], 1.47 fold enrichment (6-mer frequency, TF over GST control); in assay [11], 1.42 fold enrichment (6-mer frequency, TF over GST control); in assay [12] it was 1.51 fold enrichment (6-mer frequency, TF over GST control). The binding signal in assay [13] was 1.41 fold enrichment (6-mer frequency, TF over GST control); in [14] it was 1.42 fold enrichment (6-mer frequency, TF over GST control); in assay [15] it was 1.32 fold enrichment (6-mer frequency, TF over GST control); in assay [16], 1.37 fold enrichment (6-mer frequency, TF over GST control); in [17], 1.2 fold enrichment (6-mer frequency, TF over GST control); in [18], 1.41 fold enrichment (6-mer frequency, TF over GST control).
